Source: PubChem BioAssay

System: glycogen synthase kinase-3 (GSK3A per assay name; protocol says GSK3B)
Experiment: GSK3 binders on small-molecule microarrays, primary screen, biochemical, small-molecule microarray, 635 nm fluorescence, GSK3A (AID 1103); further: the record names both GSK3A and GSK3B
Details: small-molecule microarray binding, fluorescence 635 nm; higher = more signal

Q: Which composite z-score does the source give for `O=C1[C@H]2[C@H]3[C@H](O)[C@H](O)CC(=NO[C@@H]4O[C@H](CO)[C@@H](O)[C@H](O)[C@H]4O)[C@H]3CC[C@H]2C(=O)N1c1ccc(F)cc1F` here?
A: -0.444

Q: With `CCCNC(=O)OC[C@H]1O[C@H](CCON=C2c3cc(OC)ccc3O[C@H](c3cccc(OC)c3)[C@H]2O)C=C[C@@H]1Oc1ccc(OC)cc1` as the molecule, how does the composite z-score read?
A: 0.21

Q: How did the composite z-score turn out when `O=C1[C@H]2CCn3c(=O)n(-c4ccccc4)c(=O)n3[C@H]2[C@H](O)[C@@H]2O[C@H]12` was run?
A: 0.381

Q: Which composite z-score does the source give for `CC(C)=CCCC(C)=CCON=C1C[C@@H](O)[C@@H](O)[C@@H]2[C@@H]3C(=O)N(Cc4ccc5c(c4)OCO5)C(=O)[C@@H]3CC[C@H]12` here?
A: 0.327

Q: With `O=C1[C@H]2[C@H]3[C@H](O)[C@H](O)CC(=NOCc4ccccc4)[C@H]3CC[C@H]2C(=O)N1C1CCCCC1` as the molecule, how does the composite z-score read?
A: 0.338

Q: `CC(C)(C)N1C(=O)[C@H]2[C@H]3[C@H](O)[C@H](O)CC(=NOC[C@@H](O)COCc4ccco4)[C@H]3CC[C@H]2C1=O` was tested. Which composite z-score did it give?
A: -0.274

Q: How did the composite z-score turn out when `COC(=O)[C@H](C)NC(=O)CCC1CC(OC(=O)NCc2ccc3c(c2)OCO3)CC2(CCCC(COC(=O)NCCC(C)C)O2)O1` (some centres not stated) was run?
A: 0.69

Q: With `COC(=O)[C@H](C)NC(=O)CC=C[C@@H](C)[C@@H]1C=C[C@H](O)[C@@H](CO)O1` as the molecule, how does the composite z-score read?
A: 0.902

Q: How did the composite z-score turn out when `CC(CCN1CCCCc2nc(C)c(C)cc21)=NOC[C@@H](O)[C@H]1O[C@@H]2OC(C)(C)O[C@@H]2[C@H]1O` was run?
A: 0.397

Q: Which composite z-score does the source give for `CC(C)=CCCC(C)=CCON=C1[C@H]2CCn3c(=O)n(-c4ccccc4)c(=O)n3[C@H]2[C@H](O)[C@@H]2O[C@H]12` here?
A: 1.26

Q: How did the composite z-score turn out when `COc1ccc(OC[C@@H]2CC3[C@@H](c4ccc(Br)cc4)[C@H](C)CC[C@H]3C(=O)O2)cc1` (some centres not stated) was run?
A: -0.274

Q: How did the composite z-score turn out when `COC(=O)[C@H](C)NC(=O)CCC1CC(OC(=O)NCCc2ccc(F)cc2)CC2(CCCC(COC(=O)NCC3CCCCC3)O2)O1` (some centres not stated) was run?
A: 1.23

Q: How did the composite z-score turn out when `COC(=O)[C@H](C)NC(=O)CCC1CC(OC(=O)NCc2cccc3ccccc23)CC2(CCCC(COC(=O)NCCC(C)C)O2)O1` (some centres not stated) was run?
A: 0.247

Q: `O=C1[C@H]2[C@H]3[C@H](O)[C@H](O)CC(=NOC[C@@H](O)COCc4ccco4)[C@@H]3CC[C@H]2C(=O)N1c1cccc(Oc2ccccc2)c1` was tested. Which composite z-score did it give?
A: -0.91

Q: For `CCOC(=O)NN=C1C[C@@H](O)[C@@H](O)[C@@H]2[C@@H]3C(=O)N(C[C@@H]4CCCO4)C(=O)[C@@H]3CC[C@H]12`, which composite z-score is on record?
A: 0.417

Q: `C[C@@H](c1ccccc1)N1C(=O)[C@H]2[C@H]3[C@H](O)[C@H](O)CC(=NOCc4ccccc4)[C@@H]3CC[C@H]2C1=O` was tested. Which composite z-score did it give?
A: -0.187

Q: Which composite z-score does the source give for `CCOC(=O)[C@H](Cc1ccccc1)NC(=O)CCC1CC(OC(=O)NCc2ccc3c(c2)OCO3)CC2(CCCC(COC(=O)NCCOc3ccccc3)O2)O1` (some centres not stated) here?
A: 1.1

Q: For `C[C@H]1CC[C@H]2C(=O)N[C@H](Cc3ccccc3)C(=O)N2[C@@H]1c1ccccc1`, which composite z-score is on record?
A: -0.0595

Q: How did the composite z-score turn out when `CCN1C(=O)[C@H]2[C@H]3[C@H](O)[C@H](O)CC(=NOCC[C@@H]4C=C[C@H](OC(C)=O)[C@@H](COC(C)=O)O4)[C@@H]3CC[C@H]2C1=O` was run?
A: 0.0008

Q: `CCCNC(=O)OC[C@H]1O[C@H](CCON=C[C@@H](NS(=O)(=O)c2ccc(C)cc2)[C@H](C)C=CCC(=O)OC)C=C[C@@H]1Oc1ccc(OC)cc1` was tested. Which composite z-score did it give?
A: -0.54

Q: How did the composite z-score turn out when `C#CCCCON=C1C[C@@H](O)[C@@H](O)[C@@H]2[C@@H]3C(=O)N(C[C@@H]4CCCO4)C(=O)[C@@H]3CC[C@H]12` was run?
A: 0.444

Q: With `CC(C)CON=C1C[C@@H](O)[C@@H](O)[C@@H]2[C@@H]3C(=O)N(c4ccc(F)cc4F)C(=O)[C@@H]3CC[C@@H]12` as the molecule, how does the composite z-score read?
A: 0.598

Q: How did the composite z-score turn out when `O=C1C=C[C@@H](O)[C@@H]2[C@@H]3C(=O)N(Cc4ccccc4)C(=O)[C@@H]3CC[C@@H]12` was run?
A: 0.653

Q: `CC1(C)O[C@H]2OC([C@H](O)CON3C(=O)c4ccccc4C3=O)[C@H](O)[C@H]2O1` (some centres not stated) was tested. Which composite z-score did it give?
A: 0.0618

Q: Which composite z-score does the source give for `C[C@H]1CC[C@H]2C(=O)OC(COc3ccc(C(C)(C)C)cc3)CN2[C@@H]1c1ccc(Br)cc1` (some centres not stated) here?
A: 0.364

Q: With `CC1(C)O[C@H]2O[C@H]([C@H](O)CON=C3[C@H]4CCn5c(=O)n(-c6ccccc6)c(=O)n5[C@H]4[C@H](O)[C@@H]4O[C@H]34)[C@H](O)[C@H]2O1` as the molecule, how does the composite z-score read?
A: 0.085

Q: How did the composite z-score turn out when `CC(C)=CCCC(C)=CCON=C1C[C@@H](O)[C@@H](O)[C@@H]2[C@@H]3C(=O)N(c4cccc(Oc5ccccc5)c4)C(=O)[C@@H]3CC[C@H]12` was run?
A: 0.286
